PubChem BioAssay (NCATS)
Results filed as inconclusive are left out. Calls of active or inactive are those of the source. The call rests on the fitted dose curve; in most records, active means well fitted cell-killing curve with a large enough effect; inconclusive means small, poorly fitted or top-dose-only effect, or effect the other way; inactive means no such curve, though single readings can be large or run the other way.

Assay: Quantitative High-Throughput drug screen in 47 multiple myeloma cell lines against the NCATS MIPE library collection: UTMC2_PLB cell viability assay (AID 1919868); further: nearly all actives have a fitted effect of over 55% in size
Conditions: CellTiter-Glo ATP luminescence, 48 h; viability (% of DMSO control): at 45.8 µM (top of the series)
Source text: PI: Beverly A. Mock Ph.D.
Laboratory of Cancer Biology and Genetics,
Center for Cancer Research, National Cancer Institute,
National Institute of Health, Bethesda, Maryland
Drug resistance and disease progression are common in multiple myeloma (MM) patients, underscoring the need for new therapeutic combinations. […] We hypothesized that effective combinations would reduce MYC expression and enhance p16 activity. […] These preclinical data identify potentially useful drug combinations for evaluation in drug-resistant MM and reveal potential mechanisms of combined drug sensitivity.
Described herein is the primary MIPE qHTS used to cherrypick compounds. Validated compounds were then further tested for potential synergistic activiy.
[1] Peat TJ, Gaikwad SM, Dubois W, Gyabaah-Kessie N, Zhang S, Gorjifard S, Phyo Z, Andres M, Hughitt VK, Simpson RM, Miller MA, Girvin AT, Taylor A, Williams D, D'Antonio N, Zhang Y, Rajagopalan A, Flietner E, Wilson K, Zhang X, Shinn P, Klumpp-Thomas C, McKnight C, Itkin Z, Chen L, Kazandijian D, Zhang J, Michalowski AM, Simmons JK, Keats J, Thomas CJ, Mock BA. Drug combinations identified by high-throughput screening promote cell cycle transition and upregulate Smad pathways in myeloma. Cancer Lett. 2023 Aug 1;568:216284. doi: 10.1016/j.canlet.2023.216284. Epub 2023 Jun 24. PMID: 37356470; PMCID: PMC10408729.
SEQUENCE No. (e.g., 1, 2, 3, etc.); […] (e.g., Cells, Incubation, Reagent, etc.); VALUE and DESCRIPTION.
1; Cells; 5 uL; white, solid bottom 1536-well Greiner assay plate.
2; Compounds; 23 nL; Kalypsis pin tool (Wako USA) equipped with a 1536-well pin head to transfer to the assay plates.
3; Incubation; 48 hours; 37C incubation.
4; Reagent;5uL; CellTiter Glo (Promega).
5; Detector; 425V; Luminescence; Viewlux PerkinElmer.
NOTES (numbers refer to Sequence numbers above)
1. The cell-based screening methods employed in this study were like those previously published. Briefly, the corresponding myeloma cell lines were screened in 1,536-well plates with 500 cells, 5-uL per well for inhibition of cell viability (assessed by measuring ATP levels with CellTiterGlo).
2. NCATS MIPE 4.0 library of approved and investigational drugs were added using the Kalypsis pin tool. Wells treated with DMSO only for 100% viability and media only for 0% viability were used as controls.
3. The assay plates were covered and incubated for 48 hours in a 37C, 5% CO2 incubator with controlled humidity.
4. After 48 hours, CellTilter-GloTM luminescent substrate mix (Promega) reagent was added to the assay plate and plates we incubated for 5 min at room temperature.
5. Signal was measured as median relative luminescence units on a ViewLux (PerkinElmer) multiplate reader.
[1] Heske CM, Davis MI, Baumgart JT, Wilson K, Gormally MV, Chen L, Zhang X, Ceribelli M, Duveau DY, Guha R, Ferrer M, Arnaldez FI, Ji J, Tran HL, Zhang Y, Mendoza A, Helman LJ, Thomas CJ. Matrix Screen Identifies Synergistic Combination of PARP Inhibitors and Nicotinamide Phosphoribosyltransferase (NAMPT) Inhibitors in Ewing Sarcoma. Clin Cancer Res. 2017 Dec 1;23(23):7301-7311. doi: 10.1158/1078-0432.CCR-17-1121. Epub 2017 Sep 12. PMID: 28899971; PMCID: PMC6636827.
Potency means the concentration at half of the fitted maximal effect.

Row | Compound | Potency | viability (% of DMSO control)
1 | O=c1n(CCCN2CCN(c3cccc(Cl)c3)CC2)nc2ccccn12 | inactive | –
2 | CCOc1cc(C(=O)Nc2ccc(Cl)c(-c3nc4ccccc4[nH]3)c2)cc(OCC)c1OCC | inactive | –
3 | Cc1csc(NC(=O)c2sc3nc4c(c(C(F)(F)F)c3c2N)CCC4)n1 | inactive | –
4 | O=C(O)COCCN1CCN(C(c2ccccc2)c2ccc(Cl)cc2)CC1 (stereo not given) | inactive | –
5 | CCOC(=O)C1=C[C@]2(CC)CCCN3CCc4c(n1c1ccccc41)[C@@H]32 | 9.35 µM (active) | –
6 | OC(CN1CCC(Cc2ccc(F)cc2)CC1)c1ccc(Cl)cc1 (stereo not given) | inactive | –
7 | CC(C)OC(=O)C1=CN(C(=O)c2ccc(F)c(F)c2)CC(C)(C)c2c1[nH]c1ccccc21 | inactive | –
8 | Cc1cc([C@@H](C)Nc2ccccc2C(=O)O)c2nc(N3CCOCC3)cc(=O)n2c1 | 3.82 µM (active) | –
9 | C#Cc1cccc(Nc2ncnc3cc(OCCOC)c(OCCOC)cc23)c1 | 4.18 µM (active) | –
10 | CO[C@@H]1[C@H](N(C)C(=O)c2ccccc2)C[C@H]2O[C@]1(C)n1c3ccccc3c3c4c(c5c6ccccc6n2c5c31)C(=O)NC4 | 0.935 µM (active) | –
11 | CCn1c(-c2nonc2N)nc2cnc(Oc3cccc(NC(=O)c4ccc(OCCN5CCOCC5)cc4)c3)cc21 | 0.935 µM (active) | –
12 | CCCS(=O)(=O)Nc1ccc(F)c(C(=O)c2c[nH]c3ncc(-c4ccc(Cl)cc4)cc23)c1F | 14.8 µM (active) | –
13 | NC(=O)c1ccc(-c2nc(-c3ccc4c(c3)OCCO4)c(-c3ccccn3)[nH]2)cc1 | inactive | –
14 | CN1CCN(CCCN2c3ccccc3Sc3ccc(C(F)(F)F)cc32)CC1 | 10.5 µM (active) | –
15 | CS(=O)(=O)c1cccc(CNc2nc(Nc3ccc4c(c3)CCC(=O)N4)ncc2C(F)(F)F)c1 | 11.8 µM (active) | –
16 | COc1cccc2cc(-c3nc(C4CCC(C(=O)O)CC4)n4ncnc(N)c34)[nH]c12 (stereo not given) | 0.235 µM (active) | –
17 | CCCn1c(=O)c2[nH]c(C34CC5CC3C[C@@H](C5)C4)nc2n(CCC)c1=O | inactive | –
18 | CS(=O)(=O)Oc1ccc2c(NC(N)=O)c(C(=O)c3ccc(Cl)cc3Cl)oc2c1 | 16.6 µM (active) | –
19 | O=C(c1cc(Cc2n[nH]c(=O)c3ccccc23)ccc1F)N1CCN(C(=O)C2CC2)CC1 | 10.5 µM (active) | –
20 | CC1(C)Cc2c(-c3ccccc3)c(-c3ccc(Cl)cc3)c(CC(=O)O)n2C1 | 16.6 µM (active) | –

Row | Compound | Potency | viability (% of DMSO control)
21 | CCCCCCCc1ccc(CCc2cccc(O)c2C(=O)O)cc1 | 29.6 µM (active) | –
22 | Oc1cccc(-c2nc(N3CCOCC3)c3oc4ncccc4c3n2)c1 | 0.0382 µM (active) | –
23 | N[C@@H]1CONC1=O | inactive | –
24 | COc1ccc2nc(S(=O)Cc3ncc(C)c(OC)c3C)[nH]c2c1 (stereo not given) | – | 120% (active)
25 | COc1ccc(-c2ccc3c(N4CCOC[C@H]4C)nc(N4CCOC[C@H]4C)nc3n2)cc1CO | 0.001 µM (active) | –
26 | Cc1cc(Nc2nc(N[C@@H](C)c3ncc(F)cn3)ncc2Cl)n[nH]1 | 6.62 µM (active) | –
27 | CCc1cncnc1N1CCN(Cc2nc3ccc(C(F)(F)F)cc3[nH]2)CC1 | 18.7 µM (active) | –
28 | COc1ccccc1[C@H](c1cccc2ccccc12)[C@@](C)(C#N)C(=O)N1CCC(c2cccc(C(F)(F)F)c2)CC1 | 5.26 µM (active) | –
29 | Cc1ccc(-n2nc(C(C)(C)C)cc2NC(=O)Nc2ccc(OCCN3CCOCC3)c3ccccc23)cc1 | 4.18 µM (active) | –
30 | COc1cc(Oc2ccnc3cc(OC)c(OC)cc23)ccc1NC(=O)NC(C)c1nccs1 (stereo not given) | inactive | –
31 | COc1ccc(-c2ccc3c(N4CCOCC4)nc(N4C[C@@H](C)O[C@@H](C)C4)nc3n2)cc1CO | 0.526 µM (active) | –
32 | Cc1c(CN2CCN(C(=O)C(C)C)CC2)sc2c(N3CCOCC3)nc(-c3cnc(N)nc3)nc12 | 0.0526 µM (active) | –
33 | O=C(Nc1cccnc1)N1CCC(Cc2cccc(Oc3ccc(C(F)(F)F)cn3)c2)CC1 | 14.8 µM (active) | –
34 | COc1ccc(COc2cc3oc(=O)c4cc(C(C)O)ccc4c3cc2OC)cc1 (stereo not given) | 20.9 µM (active) | –
35 | Cc1cccc(-c2[nH]c(C(C)(C)C)nc2-c2ccc3nccnc3c2)n1 | 2.64 µM (active) | –
36 | Cn1cc(-c2ccc3nnc(C(F)(F)c4ccc5ncccc5c4)n3n2)cn1 | inactive | –
37 | CNC[C@H](O)c1cccc(O)c1 | 0.0021 µM (active) | –
38 | CCOC(=O)N1CCC(=C2c3ccc(Cl)cc3CCc3cccnc32)CC1 | inactive | –
39 | Nc1nccc(-c2ccc3noc(-c4ccc(Cl)cc4)c3c2)n1 | inactive | –
40 | Cn1cnc2c(F)c(Nc3ccc(Br)cc3Cl)c(C(=O)NOCCO)cc21 | inactive | –
